Giardia killer: Giardia lamblia killing | Giardia lamblia trophozoite viability | AID 540267 | activity change, % at 7.66 µM, hits read low | 0.15% of 340,000 active; in the data active means activity change below about -80%; inconclusive means between about -30% and that limit;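 further: parasites exposed to compound for two days anaerobically before the ATP read; on the % scale 0 is the no-effect control and ±100 the full control effect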
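Compounds were tested on trophozoites seeded at 100 cells/well and held 48 hrs at 37 deg C anaerobically. An ATP-based luminescent kit measured the remaining live cells.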
uPA surface inh: cell surface uPA generation inhibition; 0.31% of 330,000 active; Potency, µM (titrated, usually from 38.3 µM), inactives show top-dose activity change, negative = inhibition, actives largely listed as inhibitors; cell surface uPA generation assay, qHTS; active means well fitted inhibition curve with a large enough effect; inconclusive means small, poorly fitted or top-dose-only effect; inactive means no such curve, though single readings can be large or run the other way; tested in mouse RAW 264.7 cells; further: potency means the concentration at half of the fitted maximal effect; on the % scale 0 is the no-effect control and ±100 the full control effect; nearly all actives have a fitted effect of over 55% in size
Mito fusion act: blocks mitochondrial division or promotes mitochondrial fusion; S. cerevisiae fusion-defective mutant growth rescue, CellTiterGlo 48 h; Potency, µM (titrated, usually from 46.1 µM), for inactives: top-dose growth rescue (activation), usual class: activators; 0.23% of 320,000 active; further: potency means the concentration at half of the fitted maximal effect; % of control where 0% means no effect; nearly all actives have a fitted effect of over 45% in size
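Compounds are tested for their ability to restore growth of mitochondrial fusion-defective yeast strains at non-permissive 37C in YPEG medium over 48 hours. Viability is quantified by luciferase luminescence.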
ClpP mod: qHTS Assay for Activators of ClpP. ATP-dependent Clp protease proteolytic subunit (Bacillus subtilis (strain 168)), P80244. purified B. subtilis ClpP, FRET peptide cleavage, 20 min. Potency, µM (doses to about 57.5 µM), for the others: at the top dose activity change, negative = active. 1.9% of 340,000 active. AID 651965, 2013; active means well fitted falling curve with a large enough effect; inconclusive means small, poorly fitted or top-dose-only effect; inactive means no such curve, though single readings can be large or run the other way; further: potency means the concentration at half of the fitted maximal effect; the source files actives as falling curves though it sought activators and does not explain the sign; nearly all actives have a fitted effect of over 65% in size
Target sequence (P80244 whole entry, looked up): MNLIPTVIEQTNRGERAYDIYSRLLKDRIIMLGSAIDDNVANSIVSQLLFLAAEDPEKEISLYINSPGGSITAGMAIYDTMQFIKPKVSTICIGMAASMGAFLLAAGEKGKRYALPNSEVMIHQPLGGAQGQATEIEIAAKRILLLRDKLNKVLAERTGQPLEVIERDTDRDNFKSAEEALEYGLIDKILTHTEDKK
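ClpP 10 microg/mL final, pH 8 Tris/KCl buffer with BSA, glycerol, Tween-20; compound pinned in; FRET-FV substrate; RT 20 min; Ex320/Em430; ΔFRET vs ADEP 5.8 microM, DMSO, no enzyme.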
p53 reactivation: mutant p53 re-activation in reporter cells; AID 504706; H1299 p53-A138V BP100-luciferase reporter, luminescence, 24 h; 0.063% of 320,000 active; Potency, µM (doses to about 92.2 µM), inactives show at the highest dose activity change, positive = activation, actives largely listed as activators; further: potency means the concentration at half of the fitted maximal effect; % of control where 0% means no effect; nearly all actives have a fitted effect of over 45% in size
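H1299 (p53-null), stable ts p53-A138V + BP100-Luc; 1000 cells/well, Opti-MEM/10% FBS; cpd 4 pt, 1:5; 24 h, 37 deg C, 5% CO2; detection reagent 10 min RT; luminescence.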
B2AR arrestin: beta2AR (human) beta-arrestin recruitment activity; P07550; beta-arrestin recruitment to beta2AR, cell-based reporter; Potency, µM (doses to about 46.1 µM), without a hit: at the highest dose activation, most hits filed as activators; 0.02% of 330,000 active; AID 492947;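 further: potency means the concentration at half of the fitted maximal effect; 0% = DMSO controls and full agonism = EC100 isoproterenol or metaproterenol; nearly all actives have a fitted effect of over 65% in size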
Target sequence (P07550 whole entry, looked up): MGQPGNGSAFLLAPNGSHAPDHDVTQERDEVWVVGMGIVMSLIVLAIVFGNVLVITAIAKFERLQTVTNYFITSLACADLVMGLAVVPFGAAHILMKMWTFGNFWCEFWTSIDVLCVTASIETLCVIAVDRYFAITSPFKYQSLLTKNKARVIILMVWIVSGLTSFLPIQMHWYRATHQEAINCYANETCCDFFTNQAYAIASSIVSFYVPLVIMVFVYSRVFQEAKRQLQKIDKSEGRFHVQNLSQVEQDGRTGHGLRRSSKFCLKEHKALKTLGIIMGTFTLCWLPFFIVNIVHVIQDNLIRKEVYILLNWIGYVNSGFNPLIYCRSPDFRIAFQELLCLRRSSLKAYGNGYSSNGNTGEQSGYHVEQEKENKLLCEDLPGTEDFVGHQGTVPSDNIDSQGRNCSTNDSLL
* = called active by the depositor; ? = inconclusive; / = no result shown; ! = not active in a repeat. Shown are actives, neighbours in structure and some others; about 2.1% of the full set was active somewhere. Unless noted, the call rests on the fitted dose curve; in most records, active means well fitted curve in the direction sought with a large enough effect; inconclusive means small, poorly fitted or top-dose-only effect, or another doubt; inactive means no such curve, though single readings can be large; an effect the other way counts as inactive or inconclusive.

SMILES | Giardia killer | uPA surface inh | Mito fusion act | ClpP mod | p53 reactivation | B2AR arrestin
CCCCSCCCNC(=O)C1CCN(Cc2nc(-c3ccc(CC)cc3)oc2C)CC1 | / | / | / | -1% | / | /
Cc1oc(-c2nc3ccccc3n2C)cc1C(=O)c1ccccc1 | ? | -6% | 14% | 0% | 10µM* | 0%
CCOc1ccc(NC(=O)CSc2nnc(-c3ccccc3Cl)n2Cc2ccco2)cc1 | -14 | 0% | 6% | 18µM* | 6% | 0%
CC(C)c1cnc2c(c1SCC(=O)N1CCCCC1)c(=O)n(C)c(=O)n2C | / | / | / | -12% | / | /
CSc1ncc(C(=O)NCc2ccc(Cl)cc2)c(C(F)(F)F)n1 | / | / | / | 0% | / | /
O=C(CN1C(=O)c2ccccc2C1=O)NCCc1c[nH]c2ccc(Cl)cc12 | ? | 0% | -4% | 3% | -2% | 4%
COC(=O)C1=C(C(=O)OC)[C@@H]2N(Cc3ccccc3)c3ccccc3[C@@]23C[C@@H](C(=O)OC)N(C(=O)c2ccc(Br)cc2)C3=N1 | -8 | ? | 5% | 2% | / | 0%
Cc1cc(C)c(C(O)c2ncc(-c3ccccc3Cl)[nH]2)c(C)c1 (configuration not stated) | / | / | / | -3% | / | /
N#Cc1c(-c2ccc3c(c2)OCO3)csc1N | 6 | -2% | 10% | -3% | -1% | -2%
Cc1cc(C)cc(NC(=S)NC(=O)C2CC2)c1 | -17 | -3% | 8% | -2% | -8% | -2%
CC(C)(C)OC(=O)N1CCC(c2c(C(=O)N3CCN(c4ccccc4F)CC3)cnn2-c2ccccc2Cl)CC1 | / | / | / | 1% | / | /
COc1ccc(CNC(=O)c2cccc(-c3ccc(C)c4ccccc34)n2)cc1 | 17 | -17% | 2% | 25µM* | -1% | 0%
COC(=O)C1=CN(CC2CCCO2)C=C(C(=O)OC)C1c1ccccc1C(F)(F)F (configuration not stated) | -7 | 3% | 2% | 32µM* | -2% | 0%
Cc1ccnn1CC(=O)N/N=C/c1ccc([N+](=O)[O-])s1 | -96* | ? | -4% | 0% | 25% | 0%
COc1ccc(CCN2C(=O)C3C4C=CC(C3C2=O)C2C(=O)N(CCc3ccc(OC)c(OC)c3)C(=O)C42)cc1OC (configuration not stated) | -11 | / | 1% | 1.8µM* | 1% | 0%
CC(C)Cc1nc(N2CCN(C(=O)c3ccccc3)CC2)c(C#N)c2c1CCC2 | 16 | 2% | 6% | 32µM* | 21% | 0%
COc1ccc(NC(=O)c2csc(Cc3ccc(Cl)cc3)n2)cc1 | -30 | -6% | 0% | -2% | 3% | 0%
CCOc1ccc(S(=O)(=O)NCc2ccc(F)cc2)c2cccnc12 | -24 | -4% | 1% | 25µM* | -6% | 0%
Cc1cc(=O)oc2ccc(OC(C)C(=O)O)cc12 (configuration not stated) | 9 | 5% | -1% | 32µM* | 1% | 0%
N#Cc1nc(-c2ccco2)oc1N1CCN(c2cccc(Cl)c2)CC1 | 6 | 1% | 19% | 32µM* | 2% | 0%
CCCN1CCN(C(c2cc3cc(OCC)ccc3[nH]c2=O)c2nnnn2C2CCCCC2)CC1 (configuration not stated) | 25 | / | 4% | 28µM* | 6% | 0%
COc1ccc2nc(/C=N/NC(=O)[C@H](CCSC)NC(=O)OC(C)(C)C)ccc2c1 | 7 | -4% | -4% | 8.9µM* | -9% | 0%
Cn1c(=O)c2c(-c3ccccc3Cl)n(Cc3ccc(Cl)cc3)cc2n(C)c1=O | / | / | / | 25µM* | / | /
O=C(CSC1=Nc2ccccc2N=C(c2ccc(F)cc2)C1)Nc1cc(F)ccc1F | / | / | / | 1% | / | /
CCOC(=O)c1c(NC(=O)c2ccccc2C)sc2c1CCCC2 | / | / | / | 32µM* | / | /
SMILES | Giardia killer | uPA surface inh | Mito fusion act | ClpP mod | p53 reactivation | B2AR arrestin
CCOC(=O)c1c(C)[nH]c(C)c1S(=O)(=O)N(C)CC(=O)NCc1ccc(Cl)cc1 | / | / | / | 0% | / | /
CC[C@H](NC(=O)c1c(C)c(-c2ccccc2)nc2ccccc12)c1ccccc1 | -15 | 4% | 21µM*! | 1% | -5% | 0%
Nc1nc[nH]c(=O)c1N | / | / | / | -28% | / | /
CCN1CCc2c(sc(NC(=O)c3ccc(S(=O)(=O)N4CCCC4)cc3)c2C(=O)NC)C1 | 8 | -20% | 1% | -1% | 35µM* | 0%
Cc1ccnc2ccc(-c3nc4ccccc4o3)cc12 | -5 | -6% | -2% | 35µM*! | 26% | 0%
CCOc1cc(N2CCOCC2)c(OCC)cc1NC(=O)c1ccc(OCc2c(C)noc2C)c(OC)c1 | 5 | 6% | -1% | 11µM* | -1% | -1%
Cc1cc(NC(=O)c2cc(-c3ccccn3)nc3ccccc23)no1 | 1 | -2% | 4% | -7% | -5% | 0%
Cc1ccc(Cn2c(C)c3cnn(CC(=O)N4CCN(c5ccc(F)cc5)CC4)c(=O)c3c2C)cc1 | / | / | / | -26% | / | /
COc1ccccc1NC(=O)CSC1=NC(=O)C(NC(C)=O)C(=O)N1 (configuration not stated) | -6 | -7% | 0% | 28µM* | 2% | 0%
COc1ccc2nc(NC(=O)c3ccccc3F)sc2c1 | -30 | 10µM* | -7% | 4% | -7% | 0%
Cc1cccc(C)c1NC(=O)C(=O)NCC(c1cccnc1)N1CCc2ccccc21 (configuration not stated) | / | / | / | -3% | / | /
CCOC(=O)c1cc(C#N)c(Oc2ccccc2)nc1-c1ccccc1 | 10 | -2% | 13µM* | -7% | 1% | 0%
COCC(C)n1c(SCC(=O)N2CCCCC2)nc2ccccc2c1=O (configuration not stated) | -7 | 5% | 11% | -1% | -6% | 0%
O=C(Cn1nc(-c2ccccc2)c2cnc3ccccc3c21)Nc1ccccc1 | / | / | / | -3% | / | /
CC(=O)c1cc(-c2ccc(F)cc2)n(CCC(=O)Nc2nc3ccc(C)cc3s2)c1C | / | / | / | -2% | / | /
CCc1ccc2c(c1)C(C)=CC(C)(C)N2 | 6 | 10% | 4% | 32µM* | 5% | 0%
COc1ccc(-n2nnnc2C2(C)CCC(=O)N2Cc2ccccc2)cc1 (configuration not stated) | / | / | / | -3% | / | /
CCOC(=O)c1[nH]c(C)c(C(=O)NC(CC)Cc2ccccc2)c1C (configuration not stated) | / | / | / | 2% | / | /
COc1ccc(Cl)cc1NC(=O)N1CCC(CN2CCc3ccccc3C2)CC1 | / | / | / | -6% | / | /
CCC12OC(=N)C(C#N)(C1C)C(C#N)(C#N)C(c1ccccc1)O2 (configuration not stated) | -5 | 0% | -5% | 7.1µM* | -2% | 0%
Cc1ccc(CNc2nc(-c3ccco3)nn2C(=O)c2ccccc2[N+](=O)[O-])cc1 | / | / | / | -2% | / | /
O=C(CNC(=O)c1cccc(F)c1)N/N=C/c1ccc([N+](=O)[O-])s1 | ? | 10µM* | 4% | -2% | 20% | 0%
CCn1nc(C)c(CCN(C)C(=O)Nc2cc(C)cc(C)c2)c1C | / | / | / | 1% | / | /
